This is an account of results in PubChem BioAssay.

Values joined by “and” are separate entries in the source; they are usually repeats but may differ in a detail not shown here. Equal values may be shown once. Inconclusive results are not listed. Active and inactive are the calls of the source.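 Rule for the calls, unless noted: active = inhibition above 50%, about 3 SD of the validation set; inactive = the rest.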

Experiment [1] can be described thus: yeast TOR pathway RPL19A-GFP modulators, primary screen, cell-based, S. cerevisiae, multiplex flow cytometry (AID 1862; in the data active = percent of DMSO control GFP below about 86%;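 note: lower values mimic rapamycin by blocking the RPL19A rise seen in DMSO cells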). As to conditions: S. cerevisiae RPL19A-GFP strain, flow cytometry fluorescence, 3 h; at 10 µM; stronger effect = lower value.
The nature of experiment [2]: modulators of MEP2-GFP levels in yeast, primary screen, S. cerevisiae, multiplex flow cytometry (AID 1867;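 active = GFP response, as percent of the DMSO control, above the screen-wide mean plus 3 SD, about 139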;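 note: median GFP channel fluorescence of barcode-gated MEP2-GFP cells measured by flow cytometry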). As to conditions: S. cerevisiae MEP2-GFP strain, 3 h, at 10 µM, stronger effect = higher value, 100% means same as DMSO wells. Background: In flow cytometry, cells or beads pass a laser one at a time.
A short description of experiment [3]: modulators of CIT2-GFP expression in yeast, primary screen, S. cerevisiae, GFP fusion, multiplex flow cytometry (AID 1870;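 active = percent response above a set limit, the screen-wide mean plus 3 SD, cut at about 130% in these data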;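 note: barcoded CIT2-GFP strain pooled with four other GFP strains with rapamycin as positive control; median GFP fluorescence per well over plate mean of DMSO wells so 100% = DMSO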). The following applies: 3 h, at 10 µM, stronger effect = higher value.
The nature of experiment [4]: modulators of LAP4-GFP expression in yeast, primary screen, S. cerevisiae, multiplex flow cytometry (AID 1873;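 active = GFP signal, as percent of the solvent control, above the screen mean plus 3 SD, about 149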). As to conditions: 3 h, at 10 µM, stronger effect = higher value.
The nature of experiment [5]: modulators of AGP1-GFP expression in yeast TOR pathway, primary screen, cell-based, multiplex flow cytometry, S. cerevisiae (AID 1887;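 active = GFP signal above the screen-wide mean plus 3 SD, that is over about 124.5% of the solvent control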;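 note: AGP1-GFP fusion strain of S. cerevisiae within a five-strain barcoded multiplex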). The following applies: 3 h, at 10 µM, stronger effect = higher value.
A short description of experiment [6]: inhibitors of CD8+ T cell-vesicle binding, pilot screen, LFA-1/ICAM-1 modulator project, MLPCN validation set, flow cytometry (AID 2523;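 active = response below a set limit, under 55% cells CD8-positive and vesicle-bound, and CD8 cells' 90th-percentile brightness under 279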;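 for vesicle binding response: mean PE anti-B7-1 fluorescence of CD8+ cells relative to row control; 100% = QL9-loaded vesicles with DMSO vehicle in the same plate row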). As to conditions: 2C mouse CD8+ T cells, at 7 µM, stronger effect = lower value; double positive events: measured here: CD8+/vesicle+ event percentage.
The target of experiment [7] is Integrin beta-1 (Homo sapiens) + Integrin alpha-4 (Homo sapiens) (UniProt P13612+P05556). In words: inhibition of HUTS-21 binding to VLA-4, pilot screen, VLA-4 allosteric modulator project, U937 cells, HUTS-21 mAb, flow cytometry, validation set (AID 2674).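 Note: antibody binding induced by the VLA-4 ligand LDV present at three times its Kd; 0% = LDV ligand with antibody and no compound and 100% = antibody without LDV.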 The following applies: HUTS-21 LIBS mAb binding, at 6.7 µM, stronger effect = higher value, binding induced by LDV ligand.
Sequence of Integrin beta-1 (Homo sapiens) + Integrin alpha-4 (Homo sapiens) (P05556 whole entry, looked up): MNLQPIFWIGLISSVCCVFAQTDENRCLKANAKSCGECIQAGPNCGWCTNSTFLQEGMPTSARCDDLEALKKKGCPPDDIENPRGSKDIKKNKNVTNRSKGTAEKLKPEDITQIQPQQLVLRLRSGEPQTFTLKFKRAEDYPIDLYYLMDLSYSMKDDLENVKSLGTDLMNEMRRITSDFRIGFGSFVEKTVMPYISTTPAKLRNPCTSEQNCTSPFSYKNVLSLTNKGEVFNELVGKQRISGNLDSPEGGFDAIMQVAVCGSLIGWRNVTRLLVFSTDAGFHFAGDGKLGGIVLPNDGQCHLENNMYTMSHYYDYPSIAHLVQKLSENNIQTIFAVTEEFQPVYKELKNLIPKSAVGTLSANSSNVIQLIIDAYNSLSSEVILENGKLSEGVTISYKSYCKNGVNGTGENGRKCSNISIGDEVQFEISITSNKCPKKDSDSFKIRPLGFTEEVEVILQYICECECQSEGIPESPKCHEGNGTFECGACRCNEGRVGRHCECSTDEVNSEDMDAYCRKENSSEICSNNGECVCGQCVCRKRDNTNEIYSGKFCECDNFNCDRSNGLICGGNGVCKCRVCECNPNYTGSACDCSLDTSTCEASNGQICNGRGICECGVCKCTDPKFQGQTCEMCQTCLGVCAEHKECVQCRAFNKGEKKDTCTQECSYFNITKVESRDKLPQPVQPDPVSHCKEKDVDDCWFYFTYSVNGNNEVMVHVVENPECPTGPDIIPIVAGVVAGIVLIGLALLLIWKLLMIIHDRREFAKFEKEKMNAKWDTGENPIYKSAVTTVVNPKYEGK
Sequence of Integrin beta-1 (Homo sapiens) + Integrin alpha-4 (Homo sapiens) (P13612 whole entry, looked up): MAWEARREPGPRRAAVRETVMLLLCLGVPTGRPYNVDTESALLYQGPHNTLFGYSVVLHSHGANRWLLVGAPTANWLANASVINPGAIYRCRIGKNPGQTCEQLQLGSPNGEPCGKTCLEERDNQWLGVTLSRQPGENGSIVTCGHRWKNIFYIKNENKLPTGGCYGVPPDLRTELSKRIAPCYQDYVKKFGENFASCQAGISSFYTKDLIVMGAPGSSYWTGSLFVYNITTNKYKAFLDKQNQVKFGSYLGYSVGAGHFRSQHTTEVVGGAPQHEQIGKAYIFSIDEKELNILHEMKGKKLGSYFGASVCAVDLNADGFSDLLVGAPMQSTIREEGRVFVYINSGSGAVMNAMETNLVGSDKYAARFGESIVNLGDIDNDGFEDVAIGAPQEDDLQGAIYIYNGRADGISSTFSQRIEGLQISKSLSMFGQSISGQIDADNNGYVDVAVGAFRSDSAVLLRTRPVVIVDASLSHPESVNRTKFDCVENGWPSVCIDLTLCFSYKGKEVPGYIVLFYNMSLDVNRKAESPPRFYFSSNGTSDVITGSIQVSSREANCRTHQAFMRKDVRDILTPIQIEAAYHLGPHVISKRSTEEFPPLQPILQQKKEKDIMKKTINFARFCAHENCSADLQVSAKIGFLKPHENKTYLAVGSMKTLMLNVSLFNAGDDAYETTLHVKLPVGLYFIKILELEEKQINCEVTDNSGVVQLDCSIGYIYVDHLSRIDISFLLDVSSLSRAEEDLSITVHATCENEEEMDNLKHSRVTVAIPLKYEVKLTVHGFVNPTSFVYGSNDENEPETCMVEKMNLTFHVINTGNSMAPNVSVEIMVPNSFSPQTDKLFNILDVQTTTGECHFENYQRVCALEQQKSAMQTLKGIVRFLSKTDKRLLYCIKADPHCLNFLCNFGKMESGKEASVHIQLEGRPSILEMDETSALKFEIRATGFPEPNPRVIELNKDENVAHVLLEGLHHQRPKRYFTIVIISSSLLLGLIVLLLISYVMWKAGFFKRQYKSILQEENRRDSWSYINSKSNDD

Experiment [8] is described as follows: superoxide lowering in aged yeast cells, pilot screen, validation compound set (AID 2706;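 active = superoxide response below 65% of plate, a cut near 3 SD across the whole screen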;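 note: yeast exposed to compound for one week at 30 degrees C before staining; 100% = mean of all compound wells on the same plate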). As to conditions: S. cerevisiae aging, superoxide DHE fluorescence; at 10 µM; stronger effect = lower value.
Experiment [9] addresses Beta-adrenergic receptor kinase 1 (Homo sapiens) (UniProt P25098). In words: GRK2 binders displacing RNA aptamer, biochemical, validation, human GRK2, bead flow cytometry (AID 488806;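 active = aptamer binding inhibition above 30%, about 3 SD of noise from non-fluorescent compounds; inactive = inhibition at or below 30%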). The following applies: bead-bound GRK2, FAM-aptamer displacement, at 10 µM, stronger effect = higher value.
Experiment [10] addresses Beta-2 adrenergic receptor (Homo sapiens) (UniProt P07550). In words: beta2AR agonists driving receptor internalization, pilot screen, cell-based, FAP fluorogen, flow cytometry, validation set (AID 504459;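 active = percent response above 42, roughly 3 SD of non-fluorescent test compounds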;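 note: agonist-driven loss of surface beta2AR via internalization measured by FAP dye flow cytometry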). As to conditions: Am2.2-beta2AR cells, FAP surface receptor flow cytometry; at 10 µM; stronger effect = higher value.
Experiment [11] deals with AP-2 complex subunit beta (Homo sapiens) (UniProt P63010). In words: inhibitors of arrestin peptide binding to AP2, pilot screen, biochemical, validation set, GST-AP2 beads, flow cytometry (AID 504541;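 active = inhibition above 54%, about 3 SD of non-fluorescent compounds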;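 note: AP2 carries R879A mutation and is captured from E. coli lysate; bead-bound FITC arrestin peptide fluorescence measuring arrestin peptide binding to AP2; 0% = DMSO wells and 100% = excess unlabeled arrestin peptide control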). As to conditions: FITC arrestin peptide, at 10 µM, stronger effect = higher value, AP2 beta2 appendage fragment, R879A mutant.
Sequence of AP-2 complex subunit beta (Homo sapiens) (P63010 whole entry, looked up, the tested form may be a part, one chain of several): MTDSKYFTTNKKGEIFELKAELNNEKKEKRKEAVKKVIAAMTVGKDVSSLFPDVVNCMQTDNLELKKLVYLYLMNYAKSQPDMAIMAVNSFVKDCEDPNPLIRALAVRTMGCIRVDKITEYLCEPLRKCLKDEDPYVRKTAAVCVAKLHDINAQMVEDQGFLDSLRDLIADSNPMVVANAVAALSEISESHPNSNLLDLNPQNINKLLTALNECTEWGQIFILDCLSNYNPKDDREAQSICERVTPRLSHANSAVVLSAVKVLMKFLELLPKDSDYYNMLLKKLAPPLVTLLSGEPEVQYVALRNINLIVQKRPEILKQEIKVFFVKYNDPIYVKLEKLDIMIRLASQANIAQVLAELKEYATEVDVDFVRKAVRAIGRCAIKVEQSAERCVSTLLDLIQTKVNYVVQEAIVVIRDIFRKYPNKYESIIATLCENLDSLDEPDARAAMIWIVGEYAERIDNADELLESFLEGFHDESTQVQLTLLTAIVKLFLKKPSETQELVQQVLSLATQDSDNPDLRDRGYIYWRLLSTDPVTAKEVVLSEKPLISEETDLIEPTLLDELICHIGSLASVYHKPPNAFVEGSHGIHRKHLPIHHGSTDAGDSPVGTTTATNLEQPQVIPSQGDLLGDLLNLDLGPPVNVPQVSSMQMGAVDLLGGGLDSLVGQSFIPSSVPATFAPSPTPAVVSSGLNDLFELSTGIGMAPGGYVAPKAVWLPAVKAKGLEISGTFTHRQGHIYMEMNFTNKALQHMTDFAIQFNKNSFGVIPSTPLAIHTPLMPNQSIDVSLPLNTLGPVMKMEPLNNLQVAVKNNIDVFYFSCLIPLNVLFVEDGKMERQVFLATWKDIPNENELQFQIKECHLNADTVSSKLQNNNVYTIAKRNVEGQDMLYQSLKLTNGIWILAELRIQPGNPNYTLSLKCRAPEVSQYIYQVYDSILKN
Experiment [12] is described as follows: yeast V-ATPase proton transport modulators, S. cerevisiae, pHLuorin, HTS validation (AID 504600; in the data active = response above about 15%;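 note: plate controls were DMSO for no effect and reference compound for full effect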). As to conditions: S. cerevisiae pHLuorin cytosolic pH, at 10 µM, stronger effect = higher value.
The test system of experiment [13] is anti-desmoglein-3 scFv antibody binding to human DSG3. In words: inhibitors of anti-DSG3 scFv binding to DSG3, pilot screen, biochemical, validation compound set, bead-based, flow cytometry (AID 588368;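 active = binding below the plate cutoff, the plate median minus 3 SD, with a reading above zero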;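 note: signal is the median channel fluorescence of bead-bound GFP antibody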). The following applies: Protein G beads, DSG3-Fc, scFv-GFP binding, at 10 µM, stronger effect = lower value.
A short description of experiment [14]: inhibitors of fungal efflux pumps CDR1, CDR2, MDR1, pilot screen, validation compound set, multiplex, phenotypic (AID 588506;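 active = efflux inhibition above 0.42, the validation set average plus 4 SD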;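 note: Nile Red retained in cells so higher fluorescence means more efflux inhibition; 0 = negative control wells and 1 = enniatin B 25 µM full block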). As to conditions: S. cerevisiae pump-expressing triplex, Nile Red efflux flow cytometry; at 10 µM; stronger effect = higher value; the pumps come from Candida albicans.
Experiment [15] concerns the target ATP-binding cassette sub-family B member 6 (Homo sapiens) (UniProt Q9NP58). The experiment can be described thus: ABCB6 transporter inhibitors, pilot screen, K562-ABCB6 cells, flow cytometry, validation set (AID 588550;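 active = inhibition above the screen-wide mean plus 3 SD, about 51%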;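 note: 0% = DMSO wells and 100% = benzethonium chloride 70 µM positive control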). The following applies: K562-ABCB6 porphyrin accumulation, 1 h, at 10 µM, stronger effect = higher value.
A short description of experiment [16]: promoters of myeloid differentiation in arrested cells, primary screen, cell-based, GFP/MAC1 double positive, flow cytometry, validation set (AID 588685;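 active = differentiation response of at least 50%, scaled between solvent and reference control, from cells with both markers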;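 note: compound exposure lasts four days before antibody staining and flow analysis; 0% = DMSO wells and 100% = 5 µM fulvestrant positive control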). As to conditions: ER-HoxA9 marrow cells, stronger effect = higher value, normalized: vehicle 0, fulvestrant 100.

Sequence of ATP-binding cassette sub-family B member 6 (Homo sapiens) (Q9NP58 whole entry, looked up): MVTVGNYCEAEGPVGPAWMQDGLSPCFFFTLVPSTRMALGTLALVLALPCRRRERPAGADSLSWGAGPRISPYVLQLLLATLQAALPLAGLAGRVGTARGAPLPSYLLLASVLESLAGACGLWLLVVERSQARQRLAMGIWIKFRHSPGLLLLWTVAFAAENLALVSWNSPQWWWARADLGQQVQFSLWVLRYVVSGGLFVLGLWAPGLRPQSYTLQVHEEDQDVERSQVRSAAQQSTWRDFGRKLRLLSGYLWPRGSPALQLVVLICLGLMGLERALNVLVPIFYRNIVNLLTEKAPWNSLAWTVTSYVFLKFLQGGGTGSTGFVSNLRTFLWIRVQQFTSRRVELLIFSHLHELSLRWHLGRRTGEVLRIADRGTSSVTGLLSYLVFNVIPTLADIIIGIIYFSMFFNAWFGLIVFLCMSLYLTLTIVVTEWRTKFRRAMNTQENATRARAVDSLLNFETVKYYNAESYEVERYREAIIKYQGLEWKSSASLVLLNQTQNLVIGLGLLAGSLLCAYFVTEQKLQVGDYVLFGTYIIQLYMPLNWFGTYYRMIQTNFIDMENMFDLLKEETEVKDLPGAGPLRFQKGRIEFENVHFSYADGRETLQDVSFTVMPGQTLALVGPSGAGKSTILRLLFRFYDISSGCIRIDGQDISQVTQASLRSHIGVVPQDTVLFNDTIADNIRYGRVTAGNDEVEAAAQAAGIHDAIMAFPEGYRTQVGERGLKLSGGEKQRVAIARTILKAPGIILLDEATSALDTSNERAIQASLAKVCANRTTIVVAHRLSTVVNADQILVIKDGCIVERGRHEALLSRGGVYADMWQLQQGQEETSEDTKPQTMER
Sequence of Beta-2 adrenergic receptor (Homo sapiens) (P07550 whole entry, looked up): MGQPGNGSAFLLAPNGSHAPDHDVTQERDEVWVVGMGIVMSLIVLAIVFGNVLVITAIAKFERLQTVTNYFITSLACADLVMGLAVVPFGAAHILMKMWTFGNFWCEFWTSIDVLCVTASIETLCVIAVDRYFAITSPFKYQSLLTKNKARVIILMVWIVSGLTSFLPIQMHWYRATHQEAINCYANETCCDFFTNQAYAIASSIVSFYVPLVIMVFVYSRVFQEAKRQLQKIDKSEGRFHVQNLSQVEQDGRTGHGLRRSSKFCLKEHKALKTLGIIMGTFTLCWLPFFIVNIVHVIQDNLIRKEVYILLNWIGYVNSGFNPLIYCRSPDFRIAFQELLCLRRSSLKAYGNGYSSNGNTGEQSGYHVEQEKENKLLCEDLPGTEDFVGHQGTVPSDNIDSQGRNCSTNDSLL
Sequence of Beta-adrenergic receptor kinase 1 (Homo sapiens) (P25098 whole entry, looked up): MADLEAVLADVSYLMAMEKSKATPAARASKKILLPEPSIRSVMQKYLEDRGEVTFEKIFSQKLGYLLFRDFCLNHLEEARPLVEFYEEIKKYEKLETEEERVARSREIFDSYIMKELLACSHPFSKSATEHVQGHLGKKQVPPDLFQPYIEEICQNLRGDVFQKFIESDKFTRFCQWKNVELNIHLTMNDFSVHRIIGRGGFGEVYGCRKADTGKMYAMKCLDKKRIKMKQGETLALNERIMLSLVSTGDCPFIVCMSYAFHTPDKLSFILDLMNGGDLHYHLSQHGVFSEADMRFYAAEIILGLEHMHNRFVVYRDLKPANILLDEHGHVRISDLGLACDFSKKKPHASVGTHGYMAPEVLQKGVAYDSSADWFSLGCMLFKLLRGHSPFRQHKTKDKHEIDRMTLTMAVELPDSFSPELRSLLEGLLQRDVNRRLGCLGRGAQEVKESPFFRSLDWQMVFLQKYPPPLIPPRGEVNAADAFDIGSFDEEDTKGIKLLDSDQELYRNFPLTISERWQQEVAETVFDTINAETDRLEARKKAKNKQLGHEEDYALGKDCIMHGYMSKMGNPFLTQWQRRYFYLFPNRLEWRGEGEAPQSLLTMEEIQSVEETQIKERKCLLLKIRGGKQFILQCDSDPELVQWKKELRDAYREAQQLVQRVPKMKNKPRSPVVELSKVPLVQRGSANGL

In general, inhibition refers to the drop in the measured response relative to a control, in per cent. Take `COc1cc2c(cc1OC)C(=S)NC(C)(C)C2`: in experiment [1], the percent of DMSO control GFP was 102% (inactive). For the same compound, the GFP response vs DMSO in experiment [2] is 106% (inactive); in [4] it was 95.3% (inactive). In addition, the percent response of DMSO control in experiment [3] was 100% (inactive). For the same compound, the GFP response, % of DMSO in experiment [5] is 102% (inactive). In experiment [6], this compound came in with a double positive events of 60.1%. Further, the vesicle binding response in experiment [6] was 1280% (inactive). In addition, the inhibition in experiment [7] is -11.9% (inactive); in experiment [11], 22% (inactive); in [15] it was -13% (inactive). In experiment [8], the superoxide response (% of plate) is 110% (inactive). Also, the aptamer binding inhibition in [9] is 0% (inactive). For the same compound, the response in [10] is 0.62% (inactive); in experiment [12], -4.8% (inactive). Also, in experiment [13], the binding (% of control) was 101% (inactive). In [14], the efflux inhibition (fraction of control) was 0.08 (inactive). In addition, the differentiation response in [16] was 6.11% (inactive).

In the case of `c1ccc(SSc2ccccc2)cc1`, the percent of DMSO control GFP in [1] was 105% (inactive). In addition, the GFP response vs DMSO in experiment [2] is 108% (inactive); in experiment [4] it was 96.6% (inactive). Further, in experiment [3], the percent response of DMSO control was 118% (inactive). In experiment [5], the GFP response, % of DMSO is 103% (inactive). In experiment [6], this compound yielded a double positive events of 62.9%. The vesicle binding response in experiment [6] is 301% (inactive). The inhibition in experiment [7] was -0.45% (inactive); in experiment [11], -24.5% (inactive); in experiment [15] it was -6% (inactive). For the same compound, in experiment [8], the superoxide response (% of plate) was 93.6% (inactive). The aptamer binding inhibition in experiment [9] is 2% (inactive). In addition, the response in experiment [10] was 1.12% (inactive); in experiment [12], 3.24% (inactive). Also, the binding (% of control) in experiment [13] is 93.5% (inactive). Further, in [14], the efflux inhibition (fraction of control) was -0.04 (inactive). Moreover, the differentiation response in experiment [16] was -2.69% (inactive).

For `CCOC(=O)c1c(C)oc2c1C(=O)c1ccccc1C2=O`, the percent of DMSO control GFP in experiment [1] was 111% (inactive). For the same compound, the results for the GFP response vs DMSO in experiment [2] and in experiment [4] were 102% (inactive) and 104% (inactive), respectively. Besides, the percent response of DMSO control in experiment [3] is 107% (inactive). Besides, in experiment [5], the GFP response, % of DMSO was 99.9% (inactive). In [6], this compound registered a double positive events of 59.4%. In [6], the vesicle binding response is 316% (inactive). In addition, the inhibition in experiment [7] is -16.1% (inactive); in [11], 0.55% (inactive); in [15], -26% (inactive). The superoxide response (% of plate) in experiment [8] was 126% (inactive). The aptamer binding inhibition in experiment [9] was 5% (inactive). Besides, the response in [10] was 3.7% (inactive); in [12], 0.26% (inactive). The binding (% of control) in experiment [13] was 96.7% (inactive). In addition, the efflux inhibition (fraction of control) in experiment [14] is -0.22 (inactive). The differentiation response in [16] was -0.36% (inactive).

For the compound `NCCc1cnc[nH]1`, the percent of DMSO control GFP in experiment [1] is 89.8% (inactive) and 102% (inactive). The GFP response vs DMSO is 129% (inactive) and 104% (inactive) in [2]; 78.7% (inactive) and 113% (inactive) in [4]. Moreover, the percent response of DMSO control in experiment [3] was 101% (inactive) and 102% (inactive). Besides, the GFP response, % of DMSO in experiment [5] is 84.5% (inactive) and 117% (inactive). For the same compound, the double positive events in experiment [6] was 55.6% and 61.9%. In experiment [6], the vesicle binding response was 192% (inactive) and 166% (inactive). In addition, the inhibition was -33.3% (inactive) and -35.2% (inactive) in experiment [7]; -4.51% (inactive) and -1.77% (inactive) in [11]; 5% (inactive) and -3% (inactive) in experiment [15]. Besides, the superoxide response (% of plate) in experiment [8] was 105% (inactive) and 109% (inactive). Moreover, the aptamer binding inhibition in experiment [9] was 3% (inactive) and 0% (inactive). Besides, the response is -15.1% (inactive) and -30.5% (inactive) in experiment [10]; 25.1% (active) and 47.3% (active) in experiment [12]. The binding (% of control) in experiment [13] is 105% (inactive) and 106% (inactive). Also, the efflux inhibition (fraction of control) in [14] is 0.09 (inactive) and 0.04 (inactive). The differentiation response in experiment [16] was -5.73% (inactive) and -4.99% (inactive).

`COc1ccc(Br)cc1C(=O)Nc1ccc(C(=O)O)cc1`: the percent of DMSO control GFP in experiment [1] was 107% (inactive). Besides, the results for the GFP response vs DMSO in experiment [2] and in experiment [4] were 105% (inactive) and 127% (inactive), respectively. The percent response of DMSO control in [3] was 88.4% (inactive). For the same compound, the GFP response, % of DMSO in experiment [5] is 68.8% (inactive). For the same compound, the double positive events in [6] amounted to 63.9%. Also, the vesicle binding response in [6] is 240% (inactive). Besides, the inhibition in experiment [7] is -0.45% (inactive); in experiment [11], -7.7% (inactive); in experiment [15], -4% (inactive). Besides, in experiment [8], the superoxide response (% of plate) is 97.6% (inactive). Besides, the aptamer binding inhibition in [9] was 3% (inactive). The response was -0.63% (inactive) in [10] and 1.41% (inactive) in experiment [12]. Further, the binding (% of control) in experiment [13] was 96.3% (inactive). For the same compound, the efflux inhibition (fraction of control) in experiment [14] is -0.04 (inactive). In addition, the differentiation response in experiment [16] was 5.13% (inactive).
